# Experimental data: PubChem BioAssay AID1851 (National Center for Advancing Translational Sciences (NCATS), 2009)
# About 5,100 (32%) of roughly 16,000 compounds were called active. About 25% were inconclusive and are not listed. The list shows a part of the results. Unmarked numbers belong to inactive results. The call rests on the fitted dose curve; in most records, active means well fitted curve in the direction sought with a large enough effect; inconclusive means small, poorly fitted or top-dose-only effect, or effect the other way; inactive means no such curve, though single readings can be large or run the other way.
# Molecular target: Cytochrome P450 3A4 (Homo sapiens) (UniProt P08684)
# Assay: Cytochrome panel assay with activity outcomes
# Settings: recombinant CYP, pro-luciferin dealkylation, luminescence, p450-cyp3a4; series mostly up to 57.1 µM; activity, negative = inhibition: at the top concentration
# On the % scale 0 is the no-effect control and ±100 the full control effect.
# Chain of Cytochrome P450 3A4 (Homo sapiens) (P08684 whole entry, looked up): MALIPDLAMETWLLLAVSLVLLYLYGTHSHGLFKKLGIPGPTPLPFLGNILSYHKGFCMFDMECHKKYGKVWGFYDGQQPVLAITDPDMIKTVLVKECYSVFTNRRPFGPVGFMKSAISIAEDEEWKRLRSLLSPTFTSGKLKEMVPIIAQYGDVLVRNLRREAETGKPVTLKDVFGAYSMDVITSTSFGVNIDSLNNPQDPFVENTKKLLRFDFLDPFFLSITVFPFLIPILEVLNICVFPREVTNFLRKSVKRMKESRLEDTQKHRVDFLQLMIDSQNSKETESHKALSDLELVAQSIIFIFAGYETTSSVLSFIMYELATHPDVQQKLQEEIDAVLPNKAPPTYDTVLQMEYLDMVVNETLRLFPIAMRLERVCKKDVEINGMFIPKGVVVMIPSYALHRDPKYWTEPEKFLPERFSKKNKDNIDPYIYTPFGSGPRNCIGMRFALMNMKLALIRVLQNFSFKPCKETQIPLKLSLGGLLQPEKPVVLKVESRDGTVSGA
Compound,"activity, negative = inhibition",AC50
FC(F)(F)c1ccccc1-c1cncnc1NCc1cccnc1,–,0.631 µM (active)
O=C(Nc1ccnc(-c2cccnc2)n1)c1ccccc1Cl,3.82% [at 2.29 µM],–
C[C@@H](CSC(=N)N)C(N)=O,-8.21% [at 11.4 µM],–
CC(C)Oc1ccc2ccccc2c1C=O,6.45% [at 2.29 µM],–
COc1cc(C(=O)NC(=S)Nc2ccc(Cl)c(C(=O)O)c2)cc(OC)c1OC,-9.66% [at 11.4 µM],–
COc1ccc(-c2n[nH]c(C)c2-c2ccc(Cl)cc2)c(O)c1,–,14.1 µM (active)
O=C(O)/C=C\C(=O)NCc1ccccc1,-2.17%,–
O=C(O)c1cc([N+](=O)[O-])ccc1NCCCc1ccccc1,23%,–
Cc1ccc(/S(C)=N/S(=O)(=O)c2ccc(C)cc2)cc1 (centres undefined),-0.155% [at 2.29 µM],–
COc1ccc(-c2nc3cnc(Nc4ccccc4)nc3n(Cc3cccs3)c2=O)cc1,-23%,–
O=C(O)c1cc2ccccc2c(S(=O)(=O)O)c1O,1.86% [at 11.4 µM],–
O=C(O)CCC(=O)c1ccc2sc3ccccc3c2c1,-21.1% [at 11.4 µM],–
CN(C)c1ccc(-c2ccc3ncnc(N4CCNCC4)c3c2)cc1,–,20 µM (active)
CCOC(=O)Cc1cc(=O)n2[nH]c(C)c(-c3ccccc3)c2n1,-6.13%,–
COC(=O)N1CC(=O)N(OC)C1c1ccc(Cl)cc1Cl (centres undefined),0.907%,–
CCOC(=O)c1cc(C(=O)OCC)cc(-n2cc(O)c(C(=O)OCC)n2)c1,-9.96%,–
CCc1ccc(C(=O)COC(=O)C(Cc2ccccc2)NC(=O)C2CCC(C)CC2)cc1 (centres undefined),–,3.55 µM (active)
Clc1ccc(C(c2nnnn2C2CCCC2)N2CCN(Cc3ccncc3)CC2)cc1 (centres undefined),–,2 µM (active)
NC1=NC2(CCCCCC2)n2c(nc3ccccc32)N1,-12.8%,–
CCCOc1ccccc1C1CC(=O)NC(C)=C1C(=O)OCC(C)C (centres undefined),–,28.2 µM (active)
Cc1ccc(Cn2cccc(NC(=O)NCc3ccccc3)c2=O)cc1,-19%,–
Cn1cnnc1SCC(=O)OCN1C(=O)c2ccccc2C1=O,-1.18%,–

Compound,"activity, negative = inhibition",AC50
CCCCN(CC)S(=O)(=O)c1ccc(C(=O)Nc2nnc(CSC)o2)cc1,2.56% [at 11.4 µM],–
O=S(=O)(c1cnccc1N1CCN(CCO)CC1)N1CCCC1,–,3.98 µM (active)
Cc1ccc(C2NC(c3ccc(C)cc3)C(C)C(=NO)C2C)cc1 (centres undefined),–,14.1 µM (active)
FC(F)(F)c1cc(Sc2ccccc2)nc(-c2ccccn2)n1,22.3% [at 11.4 µM],–
Cc1cc(=O)oc(C)c1C(=O)Nc1ccc(Cl)cn1,-3.08% [at 2.29 µM],–
COc1ccc(OC)c(N(CC(=O)N2CCc3ccccc3C2)S(C)(=O)=O)c1,7.06%,–
COc1ccc(CC(=O)O/N=C(\N)Cc2ccc(OC)cc2)cc1,–,10 µM (active)
CCNC(=O)c1c(NC(C)=O)sc2c1CCCC2,-23%,–
NC(=O)[C@@H]1CCCN1Cc1ccc2c(c1)OCO2,-37.8% [at 11.4 µM],–
Nc1[nH]n2c(=O)c3c(nc2c1N=Nc1ccccc1)CCCC3,–,5.01 µM (active)
Cc1ccc(C(CC(=O)c2ccco2)SCCO)cc1 (centres undefined),-23.2%,–
CN(C)S(=O)(=O)Oc1ccc(Cl)cc1C(=O)Nc1cccc(C(F)(F)F)c1,–,12.6 µM (active)
CCOc1cc(CNCCO)cc(Br)c1OCc1ccccc1Cl,–,2 µM (active)
Cc1ccc(OCCCn2c(=O)sc3ccccc32)cc1,–,17.8 µM (active)
COc1ccc(NC(=O)c2cc3n(n2)C(C(F)(F)F)CC(c2ccc4c(c2)OCO4)N3)cc1OC (centres undefined),-24.1%,–
O=S(=O)(Nc1ccc2c(c1)OCCO2)c1cccc2cccnc12,–,15.8 µM (active)
O=C(Nc1ccccc1)N1CC2(CCN(C(=O)c3cc(C(F)(F)F)cc(C(F)(F)F)c3)CC2)C1,-17.6%,–
CN(C)[C@H]1C(=O)C(C(=O)NCN2CCCC2)=C(O)[C@]2(O)C(=O)C3=C(O)c4c(O)cccc4[C@@](C)(O)[C@H]3C[C@@H]12,-25.5% [at 25.6 µM],–
O=C(COc1ccccc1)Nc1cc(C(F)(F)F)ccc1N1CCCC1,–,3.98 µM (active)
COc1ccccc1-c1nc(NCc2cccs2)c2ccccc2n1,–,12.6 µM (active)
CN(C)CCSCCO,-12.3% [at 11.4 µM],–
CCOC(=O)c1c(C)nc2c(c1-c1ccccc1)C(=O)CC(C)(C)C2,-29.8%,–

Compound,"activity, negative = inhibition",AC50
Clc1ccccc1-c1cncnc1NCc1cccs1,–,0.501 µM (active)
O=S(=O)(O)c1cc(N=[N+]([O-])c2cc(S(=O)(=O)O)c3ccccc3c2)cc2ccccc12,-21.4% [at 11.4 µM],–
Cc1ccc(S(=O)(=O)N(Cc2ccccc2)c2ccccc2C(=O)NCc2ccco2)cc1,–,2.51 µM (active)
COc1ccc(NC(=O)CSc2ccc3c4c(cccc24)C(=O)c2ccccc2-3)cc1,–,1 µM (active)
CCN(CC)c1cc(C)c2cc(NC(=O)CNC(C)=O)ccc2n1,-3.72% [at 11.4 µM],–
CCC(C(=O)NC(C)(C)C)N(C(=O)Cn1nnc(-c2cccs2)n1)c1cnc2ccccc2c1 (centres undefined),–,2 µM (active)
CCOc1ccc2nc3cc(N=Nc4ccc(N)nc4N)ccc3c(N)c2c1,-19% [at 11.4 µM],–
CN(C(=S)Nc1ccccc1F)C1(c2ccccc2Cl)CCCCC1=O (centres undefined),-21.2% [at 2.29 µM],–
Cc1cc(C)cc(Oc2coc3cc(OC(=O)c4cccs4)ccc3c2=O)c1,-2.26%,–
CCCCN1C(=O)CC(Sc2ccccc2C(=O)O)C1=O (centres undefined),-6.33%,–
O=C(NCC1CCC(C(=O)O)CC1)OCc1ccccc1 (centres undefined),-20.2%,–
CNc1nc(-c2cccc(NS(C)(=O)=O)c2)nc2ccccc12,–,10 µM (active)
C[C@H](N[C@@H](C)COc1ccccc1)[C@H](O)c1ccc(O)cc1,-12.4% [at 25.6 µM],–
O=C(NCc1ccccn1)C1CC(c2ccc(Cl)c(Cl)c2)=NO1 (centres undefined),–,25.1 µM (active)
Cc1ccc(C(c2nnnn2CC2CCCO2)N2CCN(C(=O)c3ccco3)CC2)cc1 (centres undefined),–,3.55 µM (active)
Cc1ccc2nc(Nc3nc(-c4ccccc4)cc(=O)[nH]3)nc(C)c2c1,–,2.51 µM (active)
CCCCc1c2ccccc2nc2[nH]c3ccccc3c12,–,15.8 µM (active)
O=C(N/N=C1/C[C@@H](O)[C@@H](O)[C@@H]2[C@@H]3C(=O)N(Cc4ccc5c(c4)OCO5)C(=O)[C@H]3CC[C@H]12)OCc1ccccc1,–,3.98 µM (active)
CCn1ccc(C(=O)NC2C(=O)N3C(C(=O)O)=C(C)CSC23)n1 (centres undefined),-0.674%,–
C[C@H](O)[C@H](O)[C@@H]1CNc2nc(N)[nH]c(=O)c2N1,-6.18%,–
